From paper PMC7819943, “Rice protein-binding microarrays: a tool to detect cis-acting elements near promoter regions in rice”
In all, about 68,000 sequences were measured (“fluorescence intensity (a.u.)”: median about 9,100, highest 2% from about 16,000 on). The entries come from a sample that favours the highest values as a whole.

Target: OsWRKY34 (Oryza sativa, UniProt Q0JBA9 1-250)
Test: protein-binding microarray (RPBM); PBS, 2% BSA, 51.3 ng/ul salmon testes DNA, 50 uM zinc acetate, 200 nM TF, 25 C, 1 h; high values mean tight binding
Conditions: protein: recombinant; tags: N-terminal polyhistidine and DsRed monomer fusion (pET32a); label: CyDye5-dUTP incorporated in the synthesized complementary strand; 3' TTTTT single-stranded linker to array surface; dsDNA, one strand shown
Procedure, shortened: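 For the binding signal, per-feature fluorescence intensity was read in arbitrary units on an Axon 4000B scanner. Before scanning, a 2% BSA-blocked custom Agilent array made double-stranded with Cy5-dUTP was washed after 1 h at 25 °C with 200 nM protein and 50 µM zinc acetate. The proteins were Ni–NTA-purified transcription factors with N-terminal polyhistidine and DsRed fusions, expressed in E. coli BL21-CodonPlus.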

Sequence of OsWRKY34 (Q0JBA9 entry or part of it): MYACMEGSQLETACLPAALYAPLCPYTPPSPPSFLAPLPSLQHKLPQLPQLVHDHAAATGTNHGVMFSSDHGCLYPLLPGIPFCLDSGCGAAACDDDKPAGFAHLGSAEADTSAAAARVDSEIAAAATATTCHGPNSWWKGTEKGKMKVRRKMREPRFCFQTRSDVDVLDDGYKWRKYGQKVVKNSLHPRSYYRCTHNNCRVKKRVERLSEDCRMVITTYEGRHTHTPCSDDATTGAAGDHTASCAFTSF

| Sequence | binding signal |
| --- | --- |
| CTCGCCGCGTGCTCCTTTACTGCTCTCTGCTCGCGCAGGACGGAGTCACCTAGTGCAG | 9230 fluorescence intensity (a.u.) |
| CATCTCCTCCGTTTTCCGCGCACATGTTTTTTAAACTGCTCGGAGTCACCTAGTGCAG | 10400 fluorescence intensity (a.u.) |
| TTACACTGTTCATGTCTCACGTTTGACCGTTCGTTTTATTCGGAGTCACCTAGTGCAG | 16400 fluorescence intensity (a.u.) |
| GGATACTGCACAGCCCTTGATCACAATACAGTGCATTTCTCGGAGTCACCTAGTGCAG | 9450 fluorescence intensity (a.u.) |
| TATCTAATAATTGGATGGTTACAACCAAATACTTCTACATCGGAGTCACCTAGTGCAG | 9870 fluorescence intensity (a.u.) |
| ATACTCGCTCCGTGTTTTAATATATGACGCTGTTGATTTTCGGAGTCACCTAGTGCAG | 12700 fluorescence intensity (a.u.) |
| TTTCTCACTGTTATATTGTCTAATATCATCTTTCTCTTTTCGGAGTCACCTAGTGCAG | 9880 fluorescence intensity (a.u.) |
| GCTTGCTCCAGGTGACCCAACTTTTCCATTTCCATGCATTCGGAGTCACCTAGTGCAG | 11300 fluorescence intensity (a.u.) |
| AACTTTACTTTTTCTCATAGTGTTGATTAGATATATGTTTCGGAGTCACCTAGTGCAG | 10600 fluorescence intensity (a.u.) |
| ACCATGGGCGCACACGCTTCACTGCGTCTTTTTCCATCCACGGAGTCACCTAGTGCAG | 8320 fluorescence intensity (a.u.) |
| CTATCTTTTTCTCCATCTTTCTCTGTCCGTCCATTCACCCCGGAGTCACCTAGTGCAG | 8690 fluorescence intensity (a.u.) |
| CTTACTTGGTCACTCCCTTTTTGTTATCTGATTTAGACGTCGGAGTCACCTAGTGCAG | 8230 fluorescence intensity (a.u.) |
| AGGTTCCGGGAGGGCGGGGTGGAGCACGAGGCGGCGGTGCCGGAGTCACCTAGTGCAG | 10600 fluorescence intensity (a.u.) |
| CTTTGGTCAAAGTCAAATTGTTTTAAGTTTGACCAAGTTTCGGAGTCACCTAGTGCAG | 19600 fluorescence intensity (a.u.) |
| CTCATCCGAGTGGGTGGGCGGGGAGAGATCTAGGGCTTGCCGGAGTCACCTAGTGCAG | 11700 fluorescence intensity (a.u.) |
| GATGTTCCTGGCCGTGATCGAGCTCCTGCGTTCTTGCTTACGGAGTCACCTAGTGCAG | 10400 fluorescence intensity (a.u.) |
| TGCCTCTGTTACCACACTCTCACCTTGCTTAATAAATGCTCGGAGTCACCTAGTGCAG | 9800 fluorescence intensity (a.u.) |
| ACTGTGGTTATCTTGCTATCTCTCCTACTCGCTCTGTCAACGGAGTCACCTAGTGCAG | 16500 fluorescence intensity (a.u.) |
| GCTTTATCGTGCAAACACCTAAGCTGATAAAGGCAAAGGTCGGAGTCACCTAGTGCAG | 23200 fluorescence intensity (a.u.) |
| GTGCTTGTGTGGCGCGTGTGCTTGTCACAGACTCTGCTCCCGGAGTCACCTAGTGCAG | 8660 fluorescence intensity (a.u.) |
| TGATCGCTCGCCGCCGCGGCCGCTCTCCCGCCGGCGCCGCCGGAGTCACCTAGTGCAG | 9560 fluorescence intensity (a.u.) |
| ATTTGTATTTGTTTTTTGTTTGTTAGTATTAGGGTGCTTTCGGAGTCACCTAGTGCAG | 9720 fluorescence intensity (a.u.) |
| CAGGACTGCGTGCTCCTTCTCGTTGTTCCTTACTCACCTTCGGAGTCACCTAGTGCAG | 9560 fluorescence intensity (a.u.) |
